Results published in the supplement of paper PMC11001985.

What follows are targets tested with C#CCNC(=O)CCSSCCC(=O)NCCc1ccc(C=O)c(C=O)c1 (assay: lysine labeling ratio R10:1 (500 µM / 50 µM probe), SILAC-ABPP in living cells; higher = lower intrinsic lysine reactivity toward the probe, active = 2 or less). Conditions: HeLa; probe concentrations 500 vs 50 µM.
Procedure, shortened: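 In PBS at room temperature, living HeLa cells grown with SILAC light or heavy labels were treated with 50 µM or 500 µM of an alkyne-tagged, disulfide-linked lysine probe, with label swaps in both directions. Analysis was by LC-MS/MS on a TIMS-TOF Pro after click to biotin-azide, neutravidin capture and DTT release. For each lysine, R is the median across forward and reverse replicates of the filtered median high-probe/low-probe MS1 peptide ratio, capped at 20.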

Sequence of UniProt P25705 (P25705 whole entry): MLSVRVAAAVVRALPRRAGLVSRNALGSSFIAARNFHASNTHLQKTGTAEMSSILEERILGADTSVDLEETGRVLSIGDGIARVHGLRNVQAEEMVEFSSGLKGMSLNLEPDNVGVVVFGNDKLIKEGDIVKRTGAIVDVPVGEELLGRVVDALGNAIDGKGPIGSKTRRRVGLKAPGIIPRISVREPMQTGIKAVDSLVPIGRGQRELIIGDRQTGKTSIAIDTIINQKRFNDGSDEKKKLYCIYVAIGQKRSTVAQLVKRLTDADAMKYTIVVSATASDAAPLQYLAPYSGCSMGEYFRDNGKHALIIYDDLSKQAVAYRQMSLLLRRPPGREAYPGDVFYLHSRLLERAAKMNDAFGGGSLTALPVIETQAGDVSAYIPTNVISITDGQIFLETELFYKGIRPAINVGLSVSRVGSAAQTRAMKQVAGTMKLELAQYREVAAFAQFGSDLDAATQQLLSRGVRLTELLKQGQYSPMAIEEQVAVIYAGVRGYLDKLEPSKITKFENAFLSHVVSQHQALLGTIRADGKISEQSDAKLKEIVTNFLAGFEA
Sequence of UniProt Q14574 (Q14574 whole entry): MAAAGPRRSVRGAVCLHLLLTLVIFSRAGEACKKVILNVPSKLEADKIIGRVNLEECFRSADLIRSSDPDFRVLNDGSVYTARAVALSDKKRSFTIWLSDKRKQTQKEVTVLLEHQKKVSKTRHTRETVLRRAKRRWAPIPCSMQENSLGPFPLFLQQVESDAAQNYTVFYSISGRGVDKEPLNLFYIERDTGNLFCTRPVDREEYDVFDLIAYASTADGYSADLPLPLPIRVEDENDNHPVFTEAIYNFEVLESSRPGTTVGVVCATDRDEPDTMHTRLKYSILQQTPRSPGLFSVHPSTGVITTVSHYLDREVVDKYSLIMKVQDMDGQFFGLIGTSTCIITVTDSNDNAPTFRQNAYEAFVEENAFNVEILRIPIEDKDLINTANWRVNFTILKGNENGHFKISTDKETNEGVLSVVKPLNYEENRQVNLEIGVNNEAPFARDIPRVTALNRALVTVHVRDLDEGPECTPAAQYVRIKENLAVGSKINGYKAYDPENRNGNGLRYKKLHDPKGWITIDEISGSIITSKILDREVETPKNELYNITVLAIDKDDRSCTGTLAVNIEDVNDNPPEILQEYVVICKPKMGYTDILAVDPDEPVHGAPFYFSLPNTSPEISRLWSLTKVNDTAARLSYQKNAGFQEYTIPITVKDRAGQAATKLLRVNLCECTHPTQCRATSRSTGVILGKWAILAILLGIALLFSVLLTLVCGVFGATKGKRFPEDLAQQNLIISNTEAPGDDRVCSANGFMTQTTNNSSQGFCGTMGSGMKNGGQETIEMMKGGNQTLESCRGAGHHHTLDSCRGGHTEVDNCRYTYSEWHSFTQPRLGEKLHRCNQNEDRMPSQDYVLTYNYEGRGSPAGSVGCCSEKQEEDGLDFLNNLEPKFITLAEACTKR
Sequence of UniProt Q13813 (Q13813 whole entry): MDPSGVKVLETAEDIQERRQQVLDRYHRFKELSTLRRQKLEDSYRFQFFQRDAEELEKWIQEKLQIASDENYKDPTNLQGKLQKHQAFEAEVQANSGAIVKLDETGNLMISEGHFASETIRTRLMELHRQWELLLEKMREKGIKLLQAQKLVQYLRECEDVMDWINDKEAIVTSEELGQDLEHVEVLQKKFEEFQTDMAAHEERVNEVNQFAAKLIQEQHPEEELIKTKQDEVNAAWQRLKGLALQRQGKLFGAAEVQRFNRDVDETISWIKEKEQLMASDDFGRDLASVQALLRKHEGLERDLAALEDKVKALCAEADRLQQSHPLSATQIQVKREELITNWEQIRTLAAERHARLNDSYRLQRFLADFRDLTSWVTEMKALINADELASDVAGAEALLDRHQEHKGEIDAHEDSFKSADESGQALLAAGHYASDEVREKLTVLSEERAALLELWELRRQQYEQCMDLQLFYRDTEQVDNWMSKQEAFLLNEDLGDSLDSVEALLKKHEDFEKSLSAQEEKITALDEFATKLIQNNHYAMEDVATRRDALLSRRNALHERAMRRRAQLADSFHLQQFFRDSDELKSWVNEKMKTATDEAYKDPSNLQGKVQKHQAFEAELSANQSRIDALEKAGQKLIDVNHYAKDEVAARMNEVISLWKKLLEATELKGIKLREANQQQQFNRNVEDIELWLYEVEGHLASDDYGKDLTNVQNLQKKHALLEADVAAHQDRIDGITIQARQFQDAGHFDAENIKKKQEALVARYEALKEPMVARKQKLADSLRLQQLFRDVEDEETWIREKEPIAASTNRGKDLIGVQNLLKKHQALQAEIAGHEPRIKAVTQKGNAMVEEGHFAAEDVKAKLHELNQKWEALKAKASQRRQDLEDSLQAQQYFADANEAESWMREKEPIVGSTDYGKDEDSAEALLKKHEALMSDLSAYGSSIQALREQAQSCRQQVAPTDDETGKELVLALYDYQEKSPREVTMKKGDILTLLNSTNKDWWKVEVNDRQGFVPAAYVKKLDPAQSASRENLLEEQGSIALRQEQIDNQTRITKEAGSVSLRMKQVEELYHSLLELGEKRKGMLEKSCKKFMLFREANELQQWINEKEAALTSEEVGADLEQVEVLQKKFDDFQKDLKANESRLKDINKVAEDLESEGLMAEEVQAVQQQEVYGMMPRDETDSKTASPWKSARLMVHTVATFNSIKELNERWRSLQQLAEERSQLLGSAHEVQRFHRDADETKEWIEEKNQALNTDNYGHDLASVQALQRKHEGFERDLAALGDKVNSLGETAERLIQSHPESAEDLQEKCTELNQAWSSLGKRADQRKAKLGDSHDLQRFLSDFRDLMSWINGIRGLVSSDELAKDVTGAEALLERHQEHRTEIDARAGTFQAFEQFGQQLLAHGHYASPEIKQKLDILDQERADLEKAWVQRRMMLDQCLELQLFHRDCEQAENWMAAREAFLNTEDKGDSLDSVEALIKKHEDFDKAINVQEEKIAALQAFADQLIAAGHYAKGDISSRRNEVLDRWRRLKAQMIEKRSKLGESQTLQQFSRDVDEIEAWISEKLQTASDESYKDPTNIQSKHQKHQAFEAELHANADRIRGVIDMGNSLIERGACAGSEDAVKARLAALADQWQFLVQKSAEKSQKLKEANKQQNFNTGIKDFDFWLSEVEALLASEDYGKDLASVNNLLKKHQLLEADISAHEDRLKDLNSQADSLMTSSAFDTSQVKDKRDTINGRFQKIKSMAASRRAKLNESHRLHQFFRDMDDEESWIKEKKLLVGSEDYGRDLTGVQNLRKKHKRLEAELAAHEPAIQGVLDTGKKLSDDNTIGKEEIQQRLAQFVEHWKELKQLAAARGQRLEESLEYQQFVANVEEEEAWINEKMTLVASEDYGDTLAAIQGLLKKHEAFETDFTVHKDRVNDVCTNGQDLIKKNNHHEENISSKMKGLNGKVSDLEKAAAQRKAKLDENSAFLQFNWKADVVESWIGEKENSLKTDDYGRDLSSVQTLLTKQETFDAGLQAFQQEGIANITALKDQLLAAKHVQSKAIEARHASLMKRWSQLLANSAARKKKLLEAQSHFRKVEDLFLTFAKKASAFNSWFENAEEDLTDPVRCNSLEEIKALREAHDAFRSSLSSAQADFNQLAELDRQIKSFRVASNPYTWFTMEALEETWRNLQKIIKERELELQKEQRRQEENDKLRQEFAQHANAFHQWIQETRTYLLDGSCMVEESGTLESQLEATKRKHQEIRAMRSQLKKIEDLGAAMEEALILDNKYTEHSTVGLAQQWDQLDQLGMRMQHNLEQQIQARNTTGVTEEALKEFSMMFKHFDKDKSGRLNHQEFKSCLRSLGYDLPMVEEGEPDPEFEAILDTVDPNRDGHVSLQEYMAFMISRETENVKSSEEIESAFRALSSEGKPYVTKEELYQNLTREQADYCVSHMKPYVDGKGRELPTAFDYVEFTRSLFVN
Sequence of UniProt P26006 (P26006 whole entry): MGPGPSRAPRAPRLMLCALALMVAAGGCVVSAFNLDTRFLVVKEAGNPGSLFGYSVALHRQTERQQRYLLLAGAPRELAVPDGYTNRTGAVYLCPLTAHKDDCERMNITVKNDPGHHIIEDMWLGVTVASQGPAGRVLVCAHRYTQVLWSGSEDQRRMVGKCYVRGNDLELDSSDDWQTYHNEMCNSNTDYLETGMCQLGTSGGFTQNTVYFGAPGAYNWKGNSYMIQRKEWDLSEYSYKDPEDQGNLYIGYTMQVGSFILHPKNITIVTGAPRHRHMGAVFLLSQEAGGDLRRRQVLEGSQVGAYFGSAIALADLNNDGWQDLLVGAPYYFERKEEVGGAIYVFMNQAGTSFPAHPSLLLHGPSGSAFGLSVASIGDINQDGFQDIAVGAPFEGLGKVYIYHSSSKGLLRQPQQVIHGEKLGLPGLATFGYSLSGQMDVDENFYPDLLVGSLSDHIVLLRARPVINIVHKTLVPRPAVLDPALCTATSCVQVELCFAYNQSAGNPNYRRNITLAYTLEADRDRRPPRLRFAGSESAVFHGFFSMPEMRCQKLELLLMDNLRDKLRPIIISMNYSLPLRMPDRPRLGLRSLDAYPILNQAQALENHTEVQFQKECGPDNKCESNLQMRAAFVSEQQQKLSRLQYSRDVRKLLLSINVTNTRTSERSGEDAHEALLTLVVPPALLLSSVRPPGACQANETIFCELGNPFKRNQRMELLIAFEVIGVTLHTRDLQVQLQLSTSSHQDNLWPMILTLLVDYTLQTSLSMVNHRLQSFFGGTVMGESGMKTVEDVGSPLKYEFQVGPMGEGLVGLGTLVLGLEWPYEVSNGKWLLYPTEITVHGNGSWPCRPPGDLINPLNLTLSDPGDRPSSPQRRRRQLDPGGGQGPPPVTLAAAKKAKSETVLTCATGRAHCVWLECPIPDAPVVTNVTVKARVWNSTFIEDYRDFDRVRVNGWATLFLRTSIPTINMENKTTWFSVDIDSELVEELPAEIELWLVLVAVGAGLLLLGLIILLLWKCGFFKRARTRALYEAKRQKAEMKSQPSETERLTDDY

Target	lysine labeling ratio R10:1
IGF1R (lysine site: K709) (UniProt P08069)	4.79 (inactive)
ITGA3 (lysine site: K161) (UniProt P26006)	5.16 (inactive)
HNRNPU (lysine site: K31) (UniProt Q00839)	1.72 (active)
ACTN4 (lysine site: K535) (UniProt O43707)	1.05 (active)
RPL22 (lysine site: K107) (UniProt P35268)	2.29 (inactive)
VTN (lysine site: K194) (UniProt P04004)	16.5 (inactive)
PFAS (lysine site: K639) (UniProt O15067)	1.58 (active)
AHNAK (lysine site: K128) (UniProt Q09666)	1.37 (active)
DDX3X (lysine site: K81) (UniProt O00571)	2.77 (inactive)
UniProt Q15149 (lysine site: K2047)	0.91 (active)
SPTAN1 (lysine site: K1546) (UniProt Q13813)	0.8 (active)
UniProt P25705 (lysine site: K167)	2.05 (inactive)
UniProt Q99623 (lysine site: K216)	2.79 (inactive)
LAMA5 (lysine site: K1854) (UniProt O15230)	3.02 (inactive)
ITGAV (lysine site: K400) (UniProt P06756)	0.958 (active)
PAFAH1B1 (lysine site: K54) (UniProt P43034)	3.44 (inactive)
MSN (lysine site: K412) (UniProt P26038)	3.35 (inactive)
UniProt Q14574 (lysine site: K281)	1.99 (active)
UniProt Q14574 (lysine site: K381)	1.61 (active)
BPTF (lysine site: K609) (UniProt Q12830)	8.91 (inactive)

Target	lysine labeling ratio R10:1
PLS3 (lysine site: K59) (UniProt P13797)	1.41 (active)
UniProt Q9HDC9 (lysine site: K356)	2.37 (inactive)
SDCBP (lysine site: K109) (UniProt O00560)	5.45 (inactive)
ITGA1 (lysine site: K711) (UniProt P56199)	3.16 (inactive)
UniProt Q15149 (lysine site: K630)	7.1 (inactive)
SPTAN1 (lysine site: K1699) (UniProt Q13813)	3.27 (inactive)
MYH9 (lysine site: K1181) (UniProt P35579)	3.53 (inactive)
ITGA3 (lysine site: K407) (UniProt P26006)	2.96 (inactive)
IGF1R (lysine site: K598) (UniProt P08069)	5.67 (inactive)
SPTBN1 (lysine site: K1815) (UniProt Q01082)	2.56 (inactive)
UniProt P25705 (lysine site: K230)	2.24 (inactive)
GPI (lysine site: K447) (UniProt P06744)	2.73 (inactive)
UniProt O95980 (lysine site: K684)	1.24 (active)
UniProt P06576 (lysine site: K522)	3.5 (inactive)
UniProt Q14964 (lysine site: K63)	2.17 (inactive)
ITGB5 (lysine site: K163) (UniProt P18084)	2.53 (inactive)
MYH10 (lysine site: K1782) (UniProt P35580)	1.76 (active)
UniProt P61978 (lysine site: K179)	3.68 (inactive)
RARS (lysine site: K557) (UniProt P54136)	1.64 (active)
ACTBL2 (lysine site: K114) (UniProt Q562R1)	1.15 (active)
